Laboratory results: PubChem BioAssay (NCI)
About 79,000 compounds went through this panel and 15% of them were active in at least one assay; those are over-represented in the sample as a whole. Unmarked numbers belong to inactive results. Active and inactive are the calls of the source. Rule as the data show it: active = growth inhibition above about 70%; inactive = the rest.

What was measured:
[1] = NCI Yeast Anticancer Drug Screen. Data for the rad50 strain (AID 155);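 also: 0% = growth of vehicle-only cultures of the same strain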; settings: S. cerevisiae rad50 strain growth inhibition, active compounds read high
In short: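 Genetically altered yeast (DNA repair pathway); compound treatment; growth inhibition vs vehicle ctrl.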

[2] = NCI Yeast Anticancer Drug Screen. Data for the mec2-1 strain (AID 157); settings: S. cerevisiae mec2-1 strain, active compounds read high
In short: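 Yeast mec2-1 mutant treated with compound. Readout: growth inhibition vs vehicle controls.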

[3] = NCI Yeast Anticancer Drug Screen. Data for the sgs1 mgt1 strain (AID 161);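 also: 0% = growth of cultures given vehicle only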; settings: S. cerevisiae sgs1 mgt1 strain, active compounds read high
In short: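 Mutant yeast exposed to compound; growth scored against vehicle-only wells.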

[4] = NCI Yeast Anticancer Drug Screen. Data for the cln2 rad14 strain (AID 165);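 also: 0% = growth equal to vehicle treated cultures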; settings: S. cerevisiae cln2 rad14 strain, active compounds read high
In short: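 cln2 rad14 yeast strain; compound exposure; growth inhibition read vs vehicle controls.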

[5] = NCI Yeast Anticancer Drug Screen. Data for the bub3 strain (AID 167); settings: S. cerevisiae bub3 mutant strain, active compounds read high
In short: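 Yeast carrying a defined mutation is treated with each compound, and growth is compared with that of vehicle-exposed cells to give inhibition.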

[6] = NCI Yeast Anticancer Drug Screen. Data for the mlh1 rad18 strain (AID 175); settings: S. cerevisiae mlh1 rad18 strain growth inhibition, active compounds read high
In short: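 Yeast w/ defined DNA-repair lesions; compound exposure; growth vs vehicle controls → % inhibition.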

[7] = at 5.0 µM (retest, dose inferred, filed as 0.5)
[8] = at 50.0 µM (retest, dose inferred, filed as 5.0)

Row | SMILES | growth inhibition [1, 7] | growth inhibition [1, 8] | growth inhibition ([1]; at 50.0 µM) | growth inhibition [2, 7] | growth inhibition [2, 8] | growth inhibition ([2]; at 50.0 µM) | growth inhibition [3, 7] | growth inhibition [3, 8] | growth inhibition ([3]; at 50.0 µM) | growth inhibition [4, 7] | growth inhibition [4, 8] | growth inhibition ([4]; at 50.0 µM) | growth inhibition [5, 7] | growth inhibition [5, 8] | growth inhibition ([5]; at 50.0 µM) | growth inhibition [6, 7] | growth inhibition [6, 8] | growth inhibition ([6]; at 50.0 µM)
1 | Clc1ccc(C2=CCN3CC=C(c4ccc(Cl)cc4)C23)cc1 | 24% | 18% | 99.8% (active) | 1% | 42% | 99.9% (active) | 32% | 46% | 100% (active) | 13% | 5% | 99.6% (active) | 17% | 41% | 99.8% (active) | 18% | 39% | 99.8% (active)
2 | C/C(CCn1[nH]c(=O)ccc1=O)=N\NS(=O)(=O)c1ccc(C)cc1 | -3% | -3% | -4.05% | 4% | 15% | 4.6% | 0% | -11% | 12.6% | 11% | 29% | -6.7% | -1% | 6% | -5.15% | -8% | 11% | -10.3%
3 | COC1/C=C\C=C(/C)C(=O)NC2=CC(=O)C(N)=C(CC(C)CC(OC)C(O)C(C)C=C(C)C1OC(N)=O)C2=O (stereo not given) | -28% | 88% (active) | 86.4% (active) | -23% | 91% (active) | 87.7% (active) | 5% | 92% (active) | 88% (active) | -36% | 81% (active) | 76.9% (active) | -16% | 93% (active) | 87.9% (active) | -22% | 89% (active) | 84% (active)
4 | CSc1cccc(N2C(=O)C=CC2=O)c1 | 42% | 52% | 91.5% (active) | 49% | 48% | 93.4% (active) | 100% (active) | 100% (active) | 94% (active) | 69% | 100% (active) | 91.5% (active) | 100% (active) | 100% (active) | 92.7% (active) | 34% | 45% | 92.5% (active)
5 | CC(=O)OC1CCC2(C)C(CCC3C4=CCC(C5COC(=O)C5)C4(C)CCC32)C1 (stereo not given) | -1% | 79% (active) | 77.2% (active) | 17% | 94% (active) | 61.5% | -5% | 88% (active) | 84.7% (active) | -2% | 89% (active) | 63.1% | 4% | 91% (active) | 59.8% | 11% | 90% (active) | 78.1% (active)
6 | C[n+]1c2ccc(Cl)cc2nc2cc(-c3ccccc3)ccc21 | 15% | 98% (active) | 98.6% (active) | 23% | 99% (active) | 99% (active) | 32% | 99% (active) | 98.9% (active) | 7% | 98% (active) | 98.2% (active) | 54% | 98% (active) | 98.9% (active) | 39% | 98% (active) | 98.6% (active)
7 | O=C1c2ccccc2C(=O)[C@@]23O[C@@]12C1(Oc2cccc4cccc(c24)O1)[C@@H]1O[C@@H]1[C@@H]3O | 79% (active) | 98% (active) | 88.1% (active) | 84% (active) | 99% (active) | 91% (active) | 62% | 99% (active) | 91.2% (active) | 48% | 98% (active) | 88.7% (active) | 56% | 99% (active) | 89.5% (active) | 85% (active) | 98% (active) | 84.9% (active)
8 | Cc1nc2c(cnn2-c2ccccc2)c(=O)o1 | -143% | -140% | 28.3% | -52% | -52% | 2.25% | -57% | -62% | -3.15% | -52% | -45% | -31.2% | -65% | -73% | -0.85% | -115% | -108% | 50.6%
9 | O=c1oc2ccccc2c(O)c1C1=N/C(=N/N=C/c2ccc(Cl)cc2)SC1 | -6% | 97% (active) | 64.2% | -3% | 98% (active) | 30.7% | -3% | 97% (active) | 4.05% | 0% | 95% (active) | 50.2% | -1% | 97% (active) | 98.5% (active) | 1% | 97% (active) | 47.2%
10 | CC(C)(c1ccc(OC#N)cc1)c1ccc(OC#N)cc1 | 21% | 78% (active) | 66% | -23% | 87% (active) | 53.4% | 4% | 40% | 79.5% (active) | 23% | 88% (active) | 61.4% | 1% | 95% (active) | 25% | -14% | 59% | 47%
